Screening data (PubChem)
AID504770 – growth inhibitors of E. coli YBA685 in a screen for V. cholerae RctB (chromosome II replication) inhibitors | E. coli YBA685 rctB-dependent plasmid, OD600 growth, 3 h; active compounds read low | z-score (concentration not given with the values) | 0.27% of 130,000 active | AID 504770; in the data active = z-score below about -2, passing the limit was not always enough
Polio RdRp inh – poliovirus RNA polymerase inhibition; P03300; poliovirus polymerase elongation, fluorescence polarization; active compounds read low; % elongation, % (compound at 16.7 µg/mL); 0.66% of 150,000 active; in the data active = % elongation below about 90%
Mtb MbtI inh – inhibitors of Mycobacterium tuberculosis siderophore enzyme MbtI | purified MbtI enzyme, fluorescence intensity read-out | inhibition, % (concentration not given with the values) | 0.89% of 100,000 active | AID 493033; in the data active = inhibition mostly above about 56%, no sharp cut-off; inactive = mostly below about 77%
Target sequence (P9WFX0 whole entry, looked up): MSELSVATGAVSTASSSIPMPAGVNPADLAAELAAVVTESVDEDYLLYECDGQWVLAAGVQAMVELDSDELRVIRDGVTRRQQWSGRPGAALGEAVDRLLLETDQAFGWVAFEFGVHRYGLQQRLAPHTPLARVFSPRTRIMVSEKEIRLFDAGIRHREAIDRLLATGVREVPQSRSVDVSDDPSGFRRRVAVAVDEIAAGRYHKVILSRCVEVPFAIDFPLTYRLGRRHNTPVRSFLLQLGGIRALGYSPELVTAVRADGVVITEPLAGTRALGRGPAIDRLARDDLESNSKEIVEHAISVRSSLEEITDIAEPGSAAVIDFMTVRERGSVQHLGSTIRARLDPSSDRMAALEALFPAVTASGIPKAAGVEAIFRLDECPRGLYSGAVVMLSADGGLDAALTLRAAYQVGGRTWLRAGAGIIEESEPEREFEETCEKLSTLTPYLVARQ
Mtb MenB inh – Mtb MenB enzyme inhibition. 0.43% of 100,000 active. AID 540299. MenB enzyme assay, absorbance read-out. inhibition, % (test concentration not listed); in the data active = inhibition above about 21%, passing the limit was not always enough
Active calls of the source: *. Rows were chosen to be rich in hits. Some 1.5% of all compounds tested hit in one or more screens of this group.

For O=C(CSc1nnc(-c2cc3ccccc3[nH]2)n1-c1ccccc1)N1CCNC1=O the results were AID504770 -0.35, Polio RdRp inh 58*, Mtb MbtI inh 2 and Mtb MenB inh 3.
`N#Cc1ccc(CSc2nnc(-c3cccs3)n2CC2CCCO2)cc1` (stereo not given) gave AID504770 -2.5*, Polio RdRp inh 107, Mtb MbtI inh 11 and Mtb MenB inh -17.
`CCn1cc(C(=O)O)c(=O)c2cnc(N3CCN(C(=S)NCc4ccccc4)CC3)nc21` gave AID504770 -3.4*, Polio RdRp inh 102, Mtb MbtI inh -4 and Mtb MenB inh -18.
For Cc1ccc(Cn2nnc3c(=O)[nH]c(C(=O)NC(C)(C)C)nc32)cc1 the results were AID504770 -0.15, Polio RdRp inh 102, Mtb MbtI inh -10 and Mtb MenB inh -26.
For COc1ccc(Cn2c(=O)[nH]c3cc(C(=O)NC4CCCCC4C)ccc32)cc1 (stereo not given) the results were AID504770 2.5, Polio RdRp inh 105, Mtb MbtI inh 2 and Mtb MenB inh -68.
Screening COc1ccc(CCNC(=O)COc2cc(C)c3ccccc3n2)cc1 returned AID504770 1.4, Polio RdRp inh 105 and Mtb MbtI inh 0.
For CC(C)c1nnc(NC(=O)C2CCN(C(=O)c3ccco3)CC2)s1 the results were AID504770 2.3, Polio RdRp inh 105, Mtb MbtI inh 64 and Mtb MenB inh -58.
`COc1ccc(OC)c(CNC(=O)CSc2c3c(nc4cc(Cl)ccc24)CCCC3)c1` gave Polio RdRp inh 74*.
For Cc1cc(OC(=O)/C=C/c2ccc(F)cc2)cc(=O)o1 the results were AID504770 -0.6, Polio RdRp inh 84*, Mtb MbtI inh 62 and Mtb MenB inh -38.
Screening Cc1cccc(C(=O)Cc2ccccc2O)c1 returned AID504770 0.65, Polio RdRp inh 105 and Mtb MbtI inh 46.
Screening COc1ccc(NC(=O)CC2Sc3ncnn3C2=O)cc1 (stereo not given) returned AID504770 -0.3 and Mtb MbtI inh 100*.
Screening Nc1nc(N)nc(-c2ccccc2)n1 returned AID504770 -1.2, Polio RdRp inh 101, Mtb MbtI inh -2 and Mtb MenB inh -9.
Screening COc1ccccc1CNC(=O)c1cnc(SC)nc1C returned Polio RdRp inh 115.
CCCCc1ccc(N2C(=O)C=CC2=O)cc1 was read as AID504770 -1.1, Polio RdRp inh 101 and Mtb MbtI inh 98*.
For O=C1C=C2C(=CCOC2O)O1 (stereo not given) the results were AID504770 -5.2*, Polio RdRp inh 99, Mtb MbtI inh 27 and Mtb MenB inh 0.
`N#Cc1c(Cl)nc(Cl)c(Cl)c1Cl` gave AID504770 -3.5*, Polio RdRp inh 76*, Mtb MbtI inh 72 and Mtb MenB inh 0.
`CN(C)C(=O)ONC(=O)Cc1ccccc1` gave AID504770 -3.9*.
`O=c1oc(-c2cc3ccccc3s2)ns1` gave AID504770 -0.25, Polio RdRp inh 85* and Mtb MenB inh -19.
Screening Cc1cc(C(=O)O)no1 returned AID504770 0.05, Polio RdRp inh 101, Mtb MbtI inh 3 and Mtb MenB inh 32*.
C=CCn1c(NC)nc2c1c(=O)[nH]c(=O)n2C was read as AID504770 2.2, Polio RdRp inh 104, Mtb MbtI inh 1 and Mtb MenB inh -30.
`Cc1cc(C)n(CCCO)c(=O)c1C#N` gave AID504770 -2.9*, Polio RdRp inh 102, Mtb MbtI inh 89 and Mtb MenB inh -27.
O=C(Cn1cnc2ccccc2c1=O)NCC(=O)NC1CCCCC1 was read as AID504770 0.25.
Screening N#CCn1c(Cc2ccccc2)nc2ccccc2c1=O returned AID504770 0.7, Polio RdRp inh 101, Mtb MbtI inh 14 and Mtb MenB inh 48*.
`COC(=O)c1c(-c2cccs2)csc1NC(=O)COc1c(C)ccc(C)c1C` gave Polio RdRp inh 62*.
For Cc1ccc2nc(C)cc(C)c2c1 the results were AID504770 1.6, Polio RdRp inh 102, Mtb MbtI inh 27 and Mtb MenB inh -12.
`c1coc(-c2cc(-c3nc4ccccc4s3)c3ccccc3n2)c1` gave AID504770 0.3, Polio RdRp inh 106, Mtb MbtI inh 89 and Mtb MenB inh -16.
Screening CC(C)[N+]1(C)C2CCC1CC(OC(=O)C(CO)c1ccccc1)C2 (stereo not given) returned Polio RdRp inh 99, Mtb MbtI inh -10 and Mtb MenB inh -1.
COc1cc(C(=O)CN2CCOCC2)cc(OC)c1OC was read as AID504770 -0.4, Polio RdRp inh 101, Mtb MbtI inh -10 and Mtb MenB inh 6.
For CN(C(=O)c1cc2sccc2n1Cc1ccc(F)cc1)C1CCCCC1 the results were AID504770 2, Polio RdRp inh 107, Mtb MbtI inh -2 and Mtb MenB inh -86.
`CC(C)C(=O)Nc1nncs1` gave AID504770 -0.25, Polio RdRp inh 101, Mtb MbtI inh -4 and Mtb MenB inh 2.
For CCCSc1nc(-c2ccccc2)[nH]c1S(=O)(=O)c1ccc(C)cc1 the results were Polio RdRp inh -16*.
Screening CCC(C)NC(=O)CSc1nc2n[nH]c(C)c2c(=N)n1-c1ccccc1Cl (stereo not given) returned AID504770 -0.45, Polio RdRp inh 100, Mtb MbtI inh -22 and Mtb MenB inh -8.
Screening O=c1cccc2n1CC1CC2CN(c2nc(N3CCCCC3)nc(N3CCCCC3)n2)C1 (stereo not given) returned AID504770 -2.7*, Polio RdRp inh 99, Mtb MbtI inh 5 and Mtb MenB inh 0.
`COc1ccc(C2C(C#N)=C(N)OC3=C2C(=O)CCC3)cc1` (stereo not given) gave AID504770 -0.15, Polio RdRp inh 102, Mtb MbtI inh 11 and Mtb MenB inh -19.
For CCOC(=O)c1c(NC(=O)c2ccc(Br)cc2)sc2c1CCCC2 the results were Polio RdRp inh 87*.
CCOC(=O)c1c(NC(=O)c2ccccc2C)sc2c1CCCC2 was read as Polio RdRp inh 84*.
`COC(=O)Nc1scc2c1c(=O)oc1ccccc12` gave AID504770 -0.35, Polio RdRp inh 98, Mtb MbtI inh 71* and Mtb MenB inh -21.
CC[C@]12C=CCN3CCC4(c5ccc(OC)cc5N(C)[C@H]4C(O)(C(=O)OC)[C@@H]1OC(C)=O)C32 (stereo not given in full) was read as AID504770 -0.8, Polio RdRp inh 102, Mtb MbtI inh -2 and Mtb MenB inh 3.
Screening S=C(c1ccc(Br)cc1)N1CCCC1 returned AID504770 -1.6, Polio RdRp inh 103 and Mtb MenB inh -7.
Cc1cccc(Cl)c1-n1sc(=O)n(CC2CC2)c1=O was read as AID504770 -1.5, Polio RdRp inh 96, Mtb MbtI inh 72* and Mtb MenB inh -6.
For O=C1C2C3c4ccccc4C(c4ccccc43)C2C(=O)N1Cc1ccco1 (stereo not given) the results were AID504770 1.2, Polio RdRp inh 101, Mtb MbtI inh -1 and Mtb MenB inh 23*.
